Rows were chosen to be rich in hits. Some 19% of all compounds tested hit in one or more screens of this group.
TDP1 cell CPT: DT40-hTDP1 cell growth loss with CPT | chicken DT40 Tdp1-/-;hTDP1 cells + 20 nM CPT, ATP luminescence, 48 h | Potency, µM (highest dose often 46.2 µM), inactives show at the highest dose activity change, negative = growth inhibition, hits mostly inhibitors | 12% of 420,000 active | AID 686979; note: potency is the fitted concentration of half-maximal effect; % is set by controls: 0 for no effect and ±100 for the full control effect; nearly all actives have a fitted effect of over 55% in size
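Chicken DT40 Tdp1-/- cells complemented with human TDP1, 400 cells/well, exposed to compounds plus 20 nM camptothecin for at least 48 h at 37 C; viability read as ATP content by CellTiter-Glo luminescence.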
DT40 TDP1 no CPT: qHTS for Inhibitors of human tyrosyl-DNA phosphodiesterase 1 (TDP1): qHTS in cells in absence of CPT; Potency, µM (top dose mostly 46.2 µM), for the others: at the highest dose activity change, negative = growth inhibition, most hits filed as inhibitors; 15% of 420,000 active; DT40 Tdp1-/- hTDP1 cells, no CPT, ATP luminescence, 48 h; AID 686978, 2013; note: potency is the fitted concentration of half-maximal effect; % is set by controls: 0 for no effect and ±100 for the full control effect; nearly all actives have a fitted effect of over 55% in size
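Chicken DT40 Tdp1-/- cells complemented with human TDP1, screened without camptothecin (DMSO vehicle only), 400 cells/well. Compounds pin-transferred, cells incubated at 37 °C for at least 48 hr. Growth read as ATP-dependent luminescence (CellTiter-Glo, 30 min at RT).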
TGFb inhibitor: inhibitors of TGF-b signaling; HepG2 CAGA-GFP TGF-b/SMAD3 reporter, GFP fluorescence, 18 h; TGF-beta stimulated, 500 pg/mL final; Potency, µM (titrated, usually from 46.1 µM), for the others: at the top dose activity, negative = inhibition, usual class: inhibitors; 1.2% of 410,000 active; AID 588855; note: potency is the fitted concentration of half-maximal effect; % is set by controls: 0 for no effect and ±100 for the full control effect; nearly all actives have a fitted effect of over 65% in size
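HEPG2 CAGA-GFP reporter cells (1000/well, DMEM with 1% FBS) received compounds, then recombinant TGF-beta at 500 pg/mL final for 18 hours at 37 degrees C. Per-cell GFP summed per well was normalised to unstimulated and stimulated DMSO controls before curve fitting.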
IL1B secr inh: blocks inflammasome-driven IL-1 beta release; activity change, % at 57.5 µM; 4.7% of 360,000 active; THP-1 LPS/ATP IL-1B secretion, AlphaLISA, 16 h; active compounds read low; in the data active = activity change below about -50%; inconclusive = mostly about -30% to -49%; note: % is set by controls: 0 for no effect and ±100 for the full control effect
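Secreted IL-1B measured by AlphaLISA bead assay after 16 h compound exposure of THP-1 cells; compounds (final up to 57.5 uM) added 1 h before LPS (250 ng/mL) and ATP (1.25 mM) stimulation; lower signal means less secretion.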
HepG2 tox: kills HepG2 cells in TGF-b inhibitor counter-screen. Potency, µM (highest dose often 46.1 µM), for the others: at the highest dose activity change, negative = cytotoxicity, most hits filed as cytotoxic. 0.76% of 410,000 active. HepG2 CAGA-GFP viability, ATP luminescence, 18 h; note: potency is the fitted concentration of half-maximal effect
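HepG2 CAGA-GFP cells (1000/well, DMEM with 1% FBS) received compound, then TGF-beta at 500 pg/mL final, and were incubated 18 hours at 37 degrees C. Viability was read by CellTiter-Glo luminescence. Media-only wells were set as complete cell-killing and DMSO as no toxicity.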
S-ASM inh: inhibitors of human secretory acid sphingomyelinase; placental ASM, HMU-PC fluorogenic substrate, 60 min; Potency, µM (top dose mostly 57.5 µM), without a hit: top-dose activity change, negative = inhibition, actives largely listed as inhibitors; 0.006% of 340,000 active; note: potency is the fitted concentration of half-maximal effect
Target sequence (P17405 47-631 limits assumed): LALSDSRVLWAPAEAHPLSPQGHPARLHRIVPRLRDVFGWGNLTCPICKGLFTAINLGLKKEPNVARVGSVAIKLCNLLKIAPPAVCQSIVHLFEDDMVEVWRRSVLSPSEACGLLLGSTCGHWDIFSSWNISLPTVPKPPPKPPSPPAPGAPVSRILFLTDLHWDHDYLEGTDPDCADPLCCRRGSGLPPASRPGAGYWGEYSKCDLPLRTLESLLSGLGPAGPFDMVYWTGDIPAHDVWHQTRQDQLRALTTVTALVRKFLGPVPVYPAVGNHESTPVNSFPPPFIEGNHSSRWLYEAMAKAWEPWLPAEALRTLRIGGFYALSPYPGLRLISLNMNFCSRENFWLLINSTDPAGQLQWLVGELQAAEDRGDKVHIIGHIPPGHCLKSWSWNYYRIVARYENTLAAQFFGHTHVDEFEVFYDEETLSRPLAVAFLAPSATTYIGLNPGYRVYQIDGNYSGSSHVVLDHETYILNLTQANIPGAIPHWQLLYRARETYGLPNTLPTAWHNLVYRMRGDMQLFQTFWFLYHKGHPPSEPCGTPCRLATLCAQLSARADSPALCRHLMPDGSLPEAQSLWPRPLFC
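Human placenta-derived ASM enzyme was preincubated with compound for 10 minutes at room temperature, then given fluorogenic substrate HMU-PC0 (9 uM final) for 60 minutes at 37 °C; a pH 10 stop preceded fluorescence reading at Ex 386/Em 447 nm.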
An asterisk follows results filed as active; i = inactive; ? = inconclusive; . = not tested or not shown. Unless noted, calls come from the whole dose curve; as a rule, active = well fitted curve in the direction sought with a large enough effect; inconclusive = small, poorly fitted or top-dose-only effect, or another doubt; inactive = no such curve, though single readings can be large; an effect the other way counts as inactive or inconclusive.

SMILES	TDP1 cell CPT	DT40 TDP1 no CPT	TGFb inhibitor	IL1B secr inh	HepG2 tox	S-ASM inh
CCCCCCCC1=NN(c2ccc(S(=O)(=O)O)cc2)C(=O)C1N=O (stereo unspecified)	22%	5%	0%	-27	-7%	.
Cc1cccc(CNC(=O)c2c3n(c(C)cc2=O)-c2ccccc2SC(c2ccsc2)C3)n1 (stereo unspecified)	-22%	-13%	.	.	.	.
Cc1oc2ncn(C)c(=O)c2c1C(=O)N1CCN(c2ccccc2F)CC1	28%	-4%	1%	.	5%	.
Cc1ccc(CN2CCCn3nc(C(=O)NCC(C)c4ccccc4)cc3C2=O)cc1 (stereo unspecified)	?	16µM*	-29%	.	-44%	.
Cc1ccc(-c2cnc(C3CC3)o2)cc1S(=O)(=O)Nc1ccc(F)cc1Cl	?	26µM*	?	.	-31%	.
COC(=O)c1cccc(NC2=NS(=O)(=O)c3ccccc32)c1	?	?	?	.	-42%	.
CCN(CC(=O)Nc1cccc(Br)c1)Cc1nc2ccccc2c(=O)[nH]1	5.2µM*	4.6µM*	14%	9	2%	-5%
Oc1ccccc1-c1nc(/C=C/c2ccccc2)nn1-c1ccccc1	-27%	?	1%	?	-24%	-2%
COc1ccc(C(=O)Nc2cc3c4c(c2)CC(=O)N4CCC3)c(OC)c1	?	?	14%	15	-30%	-1%
COc1cc2c(C(=O)N(C)c3cc(Cl)ccc3OC)cn(CC(C)C)c(=O)c2cc1OC	9.2µM*	8.2µM*	?	.	-36%	.
O=C(CNC1CCCCC1)Nc1ccc(Cl)cc1	-11%	-29%	-2%	-28	8%	7%
CN1CCN(c2ccc(Cl)cc2NC(=O)C2COc3ccccc3O2)CC1 (stereo unspecified)	?	29µM*	-1%	-4	-74%	-3%
Fc1ccc2c(c1)-c1nc(-c3ccccc3)cc(-c3ccccc3)c1CO2	?	-27%	18%	.	-1%	.
CC(C)(C)c1nnc(N/N=C/c2cc(Br)ccc2O)n(N)c1=O	2.6µM*	2.3µM*	?	12	-37%	-24%
CCCCCNC(=O)C(c1cccc2ccccc12)n1c(=O)c(-c2cc3ccccc3[nH]2)nc2ccccc21 (stereo unspecified)	?	?	.	58	.	.
c1ccc(-c2ccccc2OCCCCN2CCCCC2)cc1	?	16µM*	9%	-63*	-28%	2%
O=C(COCc1cc(-c2ccc3c(c2)OCO3)on1)Nc1cccnc1Cl	-11%	10%	4%	5	2%	0%
CCOC(=O)c1ccc(N2C(=O)c3n[nH]c(-c4ccco4)c3C2c2cccc(O)c2)cc1 (stereo unspecified)	21µM*	21µM*	13µM*	.	22µM*	.
O=C(Cn1cc(SCc2ccc(C(F)(F)F)cc2)c2ccccc21)N1CCCCC1	?	23µM*	?	.	-26%	.
O=C1NC2CCCCC2C(=O)N1OS(=O)(=O)c1ccccc1 (stereo unspecified)	2.6µM*	12µM*	0%	-78*	-24%	1%
COc1ccc(CNc2nc3c(c(=O)n(Cc4ccc(Cl)cc4)c(=O)n3C)n2C)cc1	18µM*	23µM*	-5%	?	-8%	?
Cc1ccccc1C(=O)NC1CC2CCCC(C1)N2CC(C)C (stereo unspecified)	?	-26%	-5%	-11	7%	.
COc1ccc(NC(=O)CS(=O)(=O)c2ccccc2Cl)cc1	7%	4%	12%	14	10%	1%
Oc1ccc(C=NNC(=S)Nc2ccccc2)nc1	5.2µM*	5.2µM*	4%	97	-43%	.
CCOc1ccc2nc(NC(=O)C3=NNC(=O)CC3)sc2c1	7%	11%	-2%	-2	-21%	-4%
SMILES	TDP1 cell CPT	DT40 TDP1 no CPT	TGFb inhibitor	IL1B secr inh	HepG2 tox	S-ASM inh
Cc1ccc(NC(=O)C(NC2CCCc3ccccc32)c2ccccc2)c([N+](=O)[O-])c1 (stereo unspecified)	?	23µM*	0%	-2	10%	-8%
Cc1cccc(NC(=S)N(Cc2cccs2)Cc2cc3cc(C)ccc3[nH]c2=O)c1	18µM*	21µM*	2%	11	-2%	-2%
Cc1ccccc1C(=O)N1CCC(C(=O)NC(C)c2ccc(-n3ccnc3)cc2)CC1 (stereo unspecified)	1%	8%	6%	3	-2%	3%
O=C(NCc1ccc(Cl)c(Cl)c1)c1cc(C2CCCCN2C(=O)OCCF)on1 (stereo unspecified)	23µM*	23µM*	?	-23	-28%	.
Cc1ccc(OCC(=O)N(Cc2ccc(Cl)cc2)CC2CCCO2)cc1C (stereo unspecified)	?	?	?	.	-47%	.
COc1ccc(C(=O)NCCNC(=O)c2ccc(OC)cc2)cc1	-16%	-19%	3%	6	-6%	1%
Cc1cc(Cl)ccc1OCCCC(=O)N1CCN(C(=O)c2ccco2)CC1	?	21µM*	-2%	-1	-18%	-9%
O=C(CN1C2CCCC1CC(NC(=O)C1CCCCC1)C2)NCc1ccc(F)cc1 (stereo unspecified)	?	16µM*	-16%	0	0%	-1%
C#CCOCCOCCOCCNc1nc(N2CCN(C(=O)Cn3cc(CCCCN)nn3)CC2)nc(N2CCN(C(=O)Cn3cc(CCCN=C(N)N)nn3)CC2)n1	20%	30%	-36%	-7	4%	3%
CCc1cccc2c(-c3ccccc3)nc(SCC(=O)Nc3ccc(OC)cc3)nc12	-11%	5%	12%	.	-2%	.
[O-][N+]1=c2ccc(Nc3ccccc3)cc2=NC12CCCCC2	3.7µM*	4.1µM*	6.3µM*	-98*	-106%	-7%
COc1ccc(-n2nc3ccc(NC(=O)c4cccc(OCCC(C)C)c4)cc3n2)cc1	18µM*	7.3µM*	-21%	.	-2%	.
CC1=C(C(=O)OCC(C)C)C(c2ccccc2Cl)NC(=O)N1C (stereo unspecified)	8.2µM*	13µM*	?	-15	-34%	4%
O=C(NCc1ccccc1)C(=O)Nc1ccc2nc3n(c(=O)c2c1)CCCCC3	1%	-18%	-1%	.	-6%	.
Cc1cccc2cc3c(N)c(C(=O)N4CCOCC4)sc3nc12	2.1µM*	1.6µM*	10%	-55*	-12%	-10%
CCc1noc(C)c1C(=O)N1CCCC(N2CCN(c3ccccc3F)CC2)C1 (stereo unspecified)	-24%	-11%	0%	20	-4%	4%

Screens from PubChem.
